For 40 molecules, Potency results are on record in PubChem BioAssay AID1508619 (National Center for Advancing Translational Sciences (NCATS), 2020).

Each structure is given as a SMILES string. Results filed as inconclusive are left out. Where a call stands in place of a potency, no number is given. Active and inactive are the calls of the source. Calls follow the shape of the dose curve; as a rule, active = well fitted inhibition curve with a large enough effect; inconclusive = small, poorly fitted or top-dose-only effect; inactive = no such curve, though single readings can be large or run the other way.
Potency is read from the fitted curve at half-maximal effect.

This assay in a line: Counterscreen qHTS for Identification of Calcium Integrin Binding Protein 1 (CIB1) Competitor. The settings on record: series mostly up to 114 µM. An excerpt:
Assay Provider: Ulhas P. Naik, PhD
Sidney Kimmel Medical College
Thomas Jefferson University, Philadelphia, PA
Primary function of platelets is to maintain hemostasis. At the site of vascular injury, platelets adhere to adhesive proteins such as collagen and von Willebrand factor. Adherent platelets are activated and generate soluble platelet agonists such as thrombin, ADP and thromboxane A2. Following exposure of circulating platelets to these agonists, results in platelet shape change, granule secretion and activation of platelet integrin alphaIIb-beta3. Ligand binding to activated integrin alphaIIb-beta3 triggers outside-in signaling, leading to platelet aggregation, stabilization of platelet plug, and clot retraction. Upon atherosclerotic plaque rupture also causes platelet plug formation, which underlies a number of cardiovascular diseases such as myocardial infraction and stroke. A number of anti-platelet drugs such as aspirin, clopidogrel, prasugrel, vorapaxar, and eptifibatide are currently available to prevent the thrombotic complications. However, these anti-platelet agents have several limitations including inherent variability in individual responses, developing resistance, and serious bleeding side effects. For these reasons they are not suitable for long-term protection. Based on the experiences with current anti-platelet drugs, it appears that the most useful therapeutic approach is to intersect the secondary responses such as integrin outside-in signaling or recruitment of platelets by TxA2 and secreted ADP. Compounds, which can largely preserve the primary hemostatic function of platelets but inhibit secondary response will be most desired therapeutic agents for treatment of cardiovascular disease.
CIB1 is a calcium integrin binding protein, which specifically interact with the alphaIIb subunit of integrin alphaIIb-beta3. Binding of CIB1 to alphaIIb regulates the outside-in signaling in platelets, which is needed for thrombus stabilization and thrombus growth. […] Therefore, we propose that discovery of a small molecule that can prevent the association of CIB1 and alphaIIb-beta3 will be a potential anti-platelet agent that can block the thrombus formation without undue effect on hemostasis.
To develop fluorescence polarization (FP) assay using fluorescently labeled alphaIIb peptide and CIB1 protein. Using FP assay characterize the binding affinity, competitive inhibition, and acceptable Z factor (0.5 to1) in order to perform the HTS to identify small molecule compound that can prevent CIB1 binding to platelet integrin alphaIIb-beta3. Active compounds were re-acquired and validated using confirmatory and counterscreens (using 100 nM scrambled peptide).
[1] Naik MU, Nigam A, Manrai P, et al. CIB1 deficiency results in impaired thrombosis: the potential role of CIB1 in outside-in signaling through integrin alpha IIb beta 3. J Thromb Haemost. 2009;7(11):1906-1914. doi:10.1111/j.1538-7836.2009.03581.
SEQUENCE No. (1, 2, 3, etc.); […] (e.g., Cells, Incubation, Reagent, etc.); VALUE and DESCRIPTION.
1; Reagent; 3 uL; Protein or buffer (4/3x)
2; Compound; 46 nL; Control inhibitor / compound library
3; Time; 15 min; Room temperature incubation
4; Reagent; 1 uL; Fluorescent labeled peptide (4x)
5; Time; 1000 rpm; Centrifuge
6; Time; 15 min; Room temperature incubation
7; Detection; Ex 480/ Em 540; ViewLux Fluorescence Read
NOTES (numbers refer to sequence above)
1; Protein Mixture: C1B1-GST (final concentrations of 1 uM). Buffer composition: 5 mM HEPES pH 7.4, 125 mM NaCl, 5 mM CaCl2, 0.01% Tween20.
2; Control Inhibitor: unlabeled peptide (final concentration range 17.4 nM to 572 uM). Compound Library final concentration range 18.3 nM to 114 uM.
3; Room temperature incubation.
4; Fluorescent Labeled Peptide: FITC-alphaIIb (final concentration of 100 nM). Sequence of Scrambled peptide: Acetyl-[…]-FITC (purity is 95.37%).
6; Room temperature incubation.
[…]
For the molecule `O=C(O)C1=NC(C(=O)O)CC(C=CN2c3cc(O)c(OC4OC(CO)C(O)C(O)C4O)cc3CC2C(=O)O)=C1` (stereo not given), the Potency result is “inactive”.

`Cn1cnc(-c2nccc3c(=O)[nH]c(OCCCC(F)(F)F)nc23)c1`: the Potency entry was “inactive”.

Consider `O=[S+]([O-])(NCc1nccs1)c1ccc(Nc2nc(-c3ccccc3)cs2)cc1`, for which the Potency was 50.1 µM (active).

In the case of `O=C(O)c1c(Cl)c(Cl)c(Cl)c(Cl)c1-c1c2cc(I)c(=O)c(I)c-2oc2c(I)c(O)c(I)cc12`, the Potency result is “inactive”.

For the molecule `O=C1CCCC2=C1C(c1cccnc1Br)N=C(Nc1nc3ccccc3o1)N2` (stereo not given), the Potency entry is “inactive”.

For the molecule `O=C1c2ccccc2C(=O)c2c1ccc(O)c2O`, the Potency was 22.4 µM (active).

Regarding `CN(C(=O)c1cccs1)c1cccnc1`, the Potency is 44.7 µM (active).

As for `Nc1ccc(CNc2ccc([S+](=O)([O-])Nc3nccs3)cc2)c(O)c1`, the Potency is 50.1 µM (active).

With `O=C(O)c1ccc(O)c2ncc(N3CCC(N4CCOCC4)C3)cc12` (stereo not given), the Potency entry was “inactive”.

As to `CCCC(=O)c1cc(O)c(O)cc1O`, the Potency is 31.6 µM (active).

With `Cc1ccc(C)n1-c1cccc(C(=O)O)c1`, the Potency entry was “inactive”.

As to `O=C1c2cccc(O)c2C(=O)c2c(O)cc(CO)cc21`, the Potency entry was “inactive”.

As for `N#Cc1cnc(NS(=O)(=O)c2ccc(NC(=O)Cc3ccc(Cl)c(Cl)c3)cc2)s1`, the Potency result is “inactive”.

As to `Cc1cc2nc3ccc(=[N+](C)C)cc-3sc2cc1N`, the Potency is 44.7 µM (active).

In the case of `CCOC(=O)c1nnc(N[S+](=O)([O-])c2ccc(NC(=O)Cc3ccc(Cl)c(Cl)c3)cc2)s1`, the Potency result was “inactive”.

`CO[C@@]12[C@H](COC(N)=O)C3=C(C(=O)C(C)=C(N)C3=O)N1C[C@@H]1N[C@@H]12`: the Potency entry was “inactive”.

For `N#Cc1ccc(N[S+](=O)([O-])c2ccc(Nc3nc(-c4ccccc4)cs3)cc2)cc1`, the Potency was 44.7 µM (active).

Regarding `O=C(Cc1ccccc1)NC(c1ccco1)c1cc(Cl)c2cccnc2c1O` (stereo not given), the Potency entry was “inactive”.

Take `CCOc1ccc2nc3cc(N)ccc3c(N)c2c1`: the Potency is 31.6 µM (active).

For `O=C(NC(c1ccco1)c1cc(Cl)c2cccnc2c1O)c1cccs1` (stereo not given), the Potency result is “inactive”.

Turning to `CCc1ccc(NC(=O)C(=O)NNC(=O)c2cccs2)cc1`, the Potency entry is “inactive”.

For the molecule `C[C@H]1COC2=C1C(=O)C(=O)c1c2ccc2c1CCCC2(C)C`, the Potency entry was “inactive”.

Turning to `CC(=O)NC(c1cccs1)c1cc(Br)c2cccnc2c1O` (stereo not given), the Potency result was “inactive”.

Consider `O=C(O)c1ccccc1SC1=NS(=O)(=O)c2ccccc21`, for which the Potency result was “inactive”.

`CN1CCN(c2ccc(-c3cc(O)c4ncccc4c3)cc2)CC1`: the Potency result is “inactive”.

As to `C[C@H](Cc1ccc(O)c(O)c1)[C@@H](C)Cc1ccc(O)c(O)c1`, the Potency is 12.6 µM (active).

For the molecule `NC(=O)C1CCN(c2ncc(Br)s2)CC1`, the Potency was 39.8 µM (active).

Turning to `CSC(Cc1ccc(Cl)cc1)C(=O)Nc1ccc(Cl)cc1C(=O)O` (stereo not given), the Potency entry was “inactive”.

Take `C[n+]1cc2c3c(ccc2c2ccc4cc5c(cc4c21)OCO5)OCO3`: the Potency result was “inactive”.

Take `O=S(=O)(c1ccc2nc(Cl)c(Cl)nc2c1)N1CCN(S(=O)(=O)c2c(F)cccc2F)CC1`: the Potency entry is “inactive”.

On to `CCc1oc2ccccc2c1C(=O)c1cc(I)c(O)c(I)c1`, for which the Potency is 100 µM (active).

With `CCCCC(CC)CN=C(N)NC(N)=NCCCCCCN=C(N)NC(N)=NCC(CC)CCCC` (stereo not given), the Potency result is “inactive”.

Consider `CCCCCCCCCCCCCCCC[N+](C)(C)CCN(Cc1ccc(OC)cc1)c1ncccn1`, for which the Potency result was “inactive”.

In the case of `COc1ccc2c(=O)n3nc(Nc4cccc(N5CCN(C)CC5)c4)sc3nc2c1`, the Potency result is “inactive”.

In the case of `NC[C@H](O)c1ccc(O)c(O)c1`, the Potency result was “inactive”.

For `Cc1ccc(Cl)cc1NC(=O)c1nc[nH]c1C(=O)Nc1nc2ccccc2[nH]1`, the Potency result was “inactive”.

As to `CC1(C)N=C(Nc2nc3ccccc3o2)NC2=C1C(=O)CCC2`, the Potency result was “inactive”.

Regarding `Cc1cc(C(C#N)c2ccc(Cl)cc2)c(Cl)cc1NC(=O)c1cc(I)cc(I)c1O` (stereo not given), the Potency result is “inactive”.

For `Cc1ccc(S(=O)(=O)Nc2cnccc2C(=O)Nc2nc3ccccc3s2)cc1`, the Potency result is “inactive”.

On to `O=[S+]([O-])(Nc1nccs1)c1ccc(NCc2cc(F)cc(Cl)c2O)cc1`, for which the Potency entry was “inactive”.
